Only some compounds are listed: those with a hit (about 7% of all), similar ones and a draw of the others.
GRIN3A LBD mod: NR3A (human) ligand-binding domain modulation; AID 1259313; hit rate 2.5% among 340,000; Tm shift relative to glycine control, % at 25 µM; NR3A LBD differential scanning fluorimetry, Tm shift; 0% = protein alone, 100% = glycine-bound protein;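 active = melting temperature shift of at least 10% of the positive control shift, at one fixed dose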
ADAM10 inh: ADAM10 inhibition, QFRET primary screen; O14672; recombinant ADAM10, EDANS/DABCYL FRET peptide cleavage, 3 h; inhibition, % at 7 µM; hit rate 0.62% among 370,000; AID 720582;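 active = inhibition above a per-campaign cutoff equal to the mean of compounds falling between control-based bounds plus 3 SD, cut at about 20% in these data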;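 also: 0% = DMSO wells while the 100% control is not disclosed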
AHR act: activates the human aryl hydrocarbon receptor. activation, % at 5 µM. P35869. AHR-responsive luciferase reporter cells, luminescence. hit rate 2.5% among 320,000; in the data active = activation above about 47%;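 also: 0% = vehicle wells and 100% = reference agonist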
rCAG RNA binder: r(CAG) repeat RNA binding. TO-PRO-1 dye displacement fluorescence. inhibition, % at 3 µM. hit rate 1.3% among 370,000. AID 651821;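 active = inhibition above the plate cutoff, the mean of all test compounds on that plate plus 3 SD, cut at about 35% in these data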;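 also: 0% = DMSO alone and 100% = 100 µM mitoxantrone as full dye displacement; higher means more dye released from RNA so lower well fluorescence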
ADAM17 inh: ADAM17 inhibition, QFRET primary screen | P78536 | AID 720648 | recombinant ADAM17, EDANS/DABCYL FRET peptide cleavage | inhibition, % at 6.95 µM | hit rate 0.83% among 370,000;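 active = inhibition above the mean of compounds lying between control limits plus 3 SD, set per campaign, cut at about 8.5% in these data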;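 also: 0% = DMSO-only wells as the low control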
Target sequence (P78536 215-824 limits assumed): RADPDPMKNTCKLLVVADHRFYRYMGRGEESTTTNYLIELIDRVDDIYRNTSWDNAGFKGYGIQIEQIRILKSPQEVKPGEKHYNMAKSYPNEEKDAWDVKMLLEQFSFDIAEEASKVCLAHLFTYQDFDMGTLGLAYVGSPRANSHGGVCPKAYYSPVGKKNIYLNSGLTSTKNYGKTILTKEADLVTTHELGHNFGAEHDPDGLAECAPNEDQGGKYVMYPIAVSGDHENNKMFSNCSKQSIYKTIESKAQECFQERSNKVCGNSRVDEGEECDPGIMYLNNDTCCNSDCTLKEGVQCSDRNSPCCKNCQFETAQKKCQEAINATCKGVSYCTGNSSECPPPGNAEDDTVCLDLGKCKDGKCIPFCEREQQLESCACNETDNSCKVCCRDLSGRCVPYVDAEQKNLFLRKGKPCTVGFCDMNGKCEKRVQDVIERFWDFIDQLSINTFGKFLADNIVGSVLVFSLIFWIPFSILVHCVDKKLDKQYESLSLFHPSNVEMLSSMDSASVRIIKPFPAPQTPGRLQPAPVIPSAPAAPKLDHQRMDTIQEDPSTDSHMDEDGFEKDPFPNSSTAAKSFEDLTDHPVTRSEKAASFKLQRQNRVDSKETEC
KLK7 zymogen act: activates the human kallikrein-7 zymogen; AID 652039; hit rate 0.9% among 370,000; purified proKLK7, EDANS-DABCYL substrate fluorescence; 100% is mature enzyme control, 0% vehicle; P49862; activation, % at 7 µM;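 active = activation above the mean of all tested compounds plus 3 SD, computed per campaign excluding outliers beyond control limits, cut at about 13% in these data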
rCAG binder conf: r(CAG) RNA repeat binding, confirmation; shares compounds with rCAG RNA binder; TO-PRO-1 dye displacement fluorescence; inhibition, % at 3 µM; hit rate 70% among 4,300;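 active = inhibition above a per-plate cutoff, the mean inhibition of sample wells plus 3 SD, cut at about 35% in these data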;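 also: loss of TO-PRO-1 fluorescence as compound displaces dye from 1x1 AA loop RNA; 0% = DMSO only wells and 100% = 100 µM mitoxantrone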
DNA CAG counter: counter-screen for rCAG RNA binders: DNA CAG dye complex inhibitors; shares compounds with rCAG RNA binder; d(CAG) DNA oligo TO-PRO-1 dye displacement, fluorescence; inhibition, % at 3 µM; hit rate 94% among 4,300;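 active = inhibition above its plate's cutoff, the mean test-well inhibition plus 3 SD, cut at about 4.8% in these data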;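 also: 0% = DNA dye mix with DMSO and 100% = 100 µM mitoxantrone; hits displace the dye from DNA and so lower well fluorescence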
dCAG dye DR: disrupts DNA CAG TO-PRO-1 complex in dose response. shares compounds with rCAG RNA binder. DNA CAG/GTC duplex TO-PRO-1 dye displacement fluorescence. IC50, µM. hit rate 20% among 250; in the data active = IC50 below about 10 µM
* marks the source's active call; other numbers are inactive results; i = inactive; . = no result shown.

SMILES | GRIN3A LBD mod | ADAM10 inh | AHR act | rCAG RNA binder | ADAM17 inh | KLK7 zymogen act | rCAG binder conf | DNA CAG counter | others
Cc1c(CCC(=O)N[C@@H](C)C(=O)O)c(=O)oc2cc3occ(-c4ccccc4)c3cc12 | -3 | -126 | 0 | 36* | -37 | 0 | 45* | 9.8*
COc1ccc(/C=C/S(=O)(=O)NC2CCCC2)c(CNC(=O)OC(C)(C)C)c1 | . | 1 | . | 2 | 2 | 0 | . | .
CC(C)(C)C(=O)Nc1cc2nn(-c3ccccc3)nc2cc1Cl | 1 | -28 | . | 3 | -8 | 0 | . | .
Nc1nc2nccc(-c3ccccn3)n2n1 | -1 | -337 | -1 | -1 | -120 | 11 | . | .
O=C(O)c1ccc(NS(=O)(=O)c2ccc3c(c2)C2C=CCC2C(c2ccccc2F)N3)cc1 (stereo not given) | -97 | -11 | . | 88* | -6 | 5 | 61* | 27*
COc1ccc(N(CC(=O)Nc2cccc(C(F)(F)F)c2)S(=O)(=O)c2c(C)[nH]c(=O)[nH]c2=O)cc1 | -6 | 5 | 7 | 37* | 0 | 0 | 33 | 8.3*
COc1ccc([C@@H]2CC=C(C(=O)O)[C@H](c3ccc(F)cc3)N2S(=O)(=O)c2ccccc2C)cc1 | 1 | -7 | 1 | 59* | -5 | 0 | 45* | 13*
CC(=O)N(C)C[C@@H]1OCc2ccccc2-c2c(n(C)c3ccccc23)C(=O)N([C@@H](C)CO)C[C@@H]1C | . | -1 | . | 3 | -3 | 0 | . | .
Clc1ccc(-c2nc3ccc(Br)cn3c2Cc2cccc(Cl)c2)cc1 | . | 5 | . | 38* | 2 | -2 | 32 | 9.2*
CCOC(=O)C1=C(C)N=c2s/c(=C\c3ccc(OCC(=O)O)cc3)c(=O)n2C1c1ccc(Cl)cc1 (stereo not given) | 7 | 5 | . | 55* | -2 | 0 | 73* | 36*
C#CCNC(=O)C[C@H]1C[C@@]2(C(=O)OC)C(=C[C@H](C(C)(C)C)O[C@@H]2C)N(Cc2ccc3c(c2)OCO3)C1=O | . | -11 | . | 1 | 1 | 1 | . | .
NC(N)=NS(=O)(=O)c1ccc(NC(=S)NC(=O)/C=C/c2ccco2)cc1 | -6 | -4 | 3 | 17 | -3 | 0 | . | .
O=C(Nc1ccc(S(=O)(=O)Nc2nccs2)cc1)c1nn(-c2ccccc2)ccc1=O | -4 | 5 | -3 | 43* | 2 | 0 | 55* | 26*
O=C(O)Cc1c[nH]c2cccc(O)c12 | 0 | -3 | 8 | 46* | 1 | 1 | 29 | 13*
NS(=O)(=O)c1ccc2c(c1)C1C=CCC1C(C1CC=CCC1)N2 (stereo not given) | -3 | -24 | 23 | 62* | -4 | -1 | 26 | 14*
COc1ccc(NC(=S)Nc2ccc3nccnc3c2)cc1 | 1 | -41 | 7 | -4 | -13 | -3 | . | .
CCOC(=O)c1sc(N2C(=O)C(O)=C(C(=O)c3ccco3)C2c2ccc(C)o2)nc1C (stereo not given) | -5 | -4 | -1 | 44* | 0 | 0 | 59* | 21*
CN1C(=O)/C(=C/c2ccc(C(=O)Nc3ccc(O)cc3C(=O)O)cc2)SC1=S | -2 | -2 | 3 | 55* | 3 | 0 | 94* | 82*
O=C(Cc1nnc(NC(=O)Nc2ccc(F)cc2)s1)Nc1ccccc1 | 25* | -6 | 4 | 38* | -3 | -1 | 27 | 15*
O=C1CCCN1CCCNc1ncnc2c1[nH]c1ccc(Cl)cc12 | -4 | -141 | 34 | 5 | -39 | 0 | . | .
COc1cccc(OC)c1C(=O)NC(=S)Nc1ccc(S(=O)(=O)Nc2nccs2)cc1 | -16 | 8 | -2 | 59* | 1 | 0 | 40* | 16*
O=C(O)C1=C2C(=O)Nc3cccc(c32)C2(C1)C(=O)Nc1ccccc12 (stereo not given) | . | -27 | . | 39* | -5 | -1 | 59* | 22*
Cc1c(C)n(Cc2ccccc2)c2ccc(C(=O)O)cc12 | 0 | -8 | -1 | 3 | -5 | 0 | . | .
Cc1cc(-c2cc(NC(=O)Cc3c[nH]c4ccccc34)ccc2N(C)c2cccnc2)ccc1F | . | -6 | . | 13 | -1 | -1 | . | .
CCC1CCCCN1S(=O)(=O)c1ccc(NC(=O)CSc2ncccc2C(=O)O)cc1 (stereo not given) | -1 | 2 | 0 | 39* | 0 | 0 | 34 | 11*
SMILES | GRIN3A LBD mod | ADAM10 inh | AHR act | rCAG RNA binder | ADAM17 inh | KLK7 zymogen act | rCAG binder conf | DNA CAG counter | others
C[C@H]1Cn2nncc2Cn2c3ccccc3c(=O)n21 | . | -279 | . | 3 | -74 | 2 | . | .
O=C(NCc1ccccn1)C(=O)Nc1cccc2ccccc12 | 4 | 1 | -3 | -3 | 0 | 0 | . | .
CCC(Sc1nc2ccsc2c(=O)n1Cc1ccc(C(=O)O)cc1)C(=O)Nc1ccc(C)c(Cl)c1 (stereo not given) | -9 | 4 | -1 | 74* | 8 | 0 | 79* | 49*
O=C(Nc1ccc(S(=O)(=O)Nc2cnc3ccccc3n2)cc1)c1ccc(Cl)cc1Cl | 5 | -49 | 3 | 66* | -23 | 0 | 48* | 15*
S=c1[nH]nc(-c2cccnc2)n1/N=C/c1ccccc1 | 2 | 4 | 4 | 2 | 2 | 0 | . | .
COC(=O)[C@]12C[C@H](CC(=O)N3CCN(C(=O)C4CC4)CC3)C(=O)N(Cc3ccccc3)C1=C[C@H](COCc1ccccc1)O[C@@H]2C | . | 5 | . | 1 | 0 | 0 | . | .
CCc1nnc(NS(=O)(=O)c2ccc(NC(=O)c3ccccc3OC)cc2)s1 | 1 | 10 | 0 | 49* | -1 | 1 | 25 | 6.0*
COc1cccc(C2C(C(=O)c3cc4cccc(OC)c4o3)=C(O)C(=O)N2c2cc(C)on2)c1OC (stereo not given) | -17 | -7 | 8 | 57* | 0 | 1 | 65* | 25*
Cc1cccc(NC(=S)NC(=O)/C=C/c2ccco2)c1 | -3 | 10 | 6 | 37* | 3 | 0 | 29 | 14*
COC(=O)c1sccc1NC(=O)CSc1ccccc1NS(=O)(=O)c1ccccc1Cl | -10 | 7 | 4 | 36* | 6 | 0 | 62* | 20*
Cc1cccc(N=C2NC(=O)/C(=C/C=C/c3ccco3)S2)c1C | 0 | -1 | 0 | 67* | -4 | 0 | 64* | 31*
Oc1ccc(/C=N/N(Cc2ccccc2)c2ccccc2)c(O)c1O | -2 | 9 | . | 38* | 0 | 0 | 45* | 25*
CN(C)S(=O)(=O)c1cccc(NC(=O)c2cccc(NS(=O)(=O)c3ccccc3)c2)c1 | 3 | 6 | 2 | 21 | 1 | 0 | . | .
O=C(NCc1cccs1)C1CCN(S(=O)(=O)c2ccc([N+](=O)[O-])cc2)CC1 | . | -1 | . | 4 | -3 | 0 | . | .
O=C1/C(=C\c2ccccc2)CCc2c1[nH]c1ccccc21 | -6 | -7 | 20 | 7 | -2 | -2 | . | .

From PubChem BioAssay
